Hit rate of the full screen: of about 420,000 compounds, about 64,000 (15%) were called active. Another 27% or so got no clear call; they are omitted. The call rests on the fitted dose curve; in most records, active means well fitted inhibition curve with a large enough effect; inconclusive means small, poorly fitted or top-dose-only effect; inactive means flat fitted curve, though single readings scatter. These entries were drawn from the full list. Where a call stands in place of a potency, no number is given.
Experiment: qHTS for Inhibitors of human tyrosyl-DNA phosphodiesterase 1 (TDP1): qHTS in cells in absence of CPT; further: nearly all actives have a fitted effect of over 55% in size
Settings: DT40 Tdp1-/- hTDP1 cells, no CPT, ATP luminescence, 48 h; activity change, negative = growth inhibition: at 46.2 µM (top of the series)
How it was run: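 Stably hTDP1-transfected Tdp1-null chicken DT40 cells were treated with library compounds minus camptothecin and grown for at least 48 hr at 37 °C, after which cellular ATP was quantified by luminescence.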
Potency means the concentration at half of the fitted maximal effect.

Compound | Potency
C/C(CC(=O)Nc1cccc(C(F)(F)F)c1)=N\NC(=O)C(=O)NCC(C)C | inactive
COc1ccccc1OCCCn1c(-c2ccc(Cl)cc2)nc2ccccc2c1=O | inactive
CC(C)n1c(-c2ccncc2)n[nH]c1=S | inactive
O=C(Cn1cc(C(F)(F)F)ccc1=O)Nc1ccc2c(c1)OCCO2 | inactive
Cc1cccc(NC(=S)NCc2ccc3[nH]c4c(c3c2)CCCC4)c1 | 18.4 µM (active)
CCc1nnc(NC(=O)c2cc(S(=O)(=O)N3CCN(CC)CC3)ccc2Cl)s1 | inactive
O=C(c1ccccc1-c1ccccc1)N1CCOCC1 | inactive
C#CC(CCN1CCCCC1)(OC)c1ccccc1 (configuration not stated) | inactive
Cc1cccc(Nc2nnc(SCC(=O)c3c(N)n(C4CC4)c(=O)[nH]c3=O)s2)c1C | 11.6 µM (active)
CC(C)Oc1ccc(C2NC(=O)NC2=O)cc1 (configuration not stated) | inactive
CCOc1ccc(N/C=C/C(=O)c2ccccc2)cc1 | inactive
O=C(Nc1ccc2nc(SCC(=O)N3CCCc4ccccc43)sc2c1)c1ccc(Cl)cc1 | 5.8 µM (active)
CC(C)=CCC/C(C)=C/CC/C(C)=C/CC/C(C)=C/CO | inactive
Cc1c(NC(=O)CSc2cccc3cccnc23)c(=O)n(-c2ccccc2)n1C | 23.1 µM (active)
Cc1cccc(-c2cc(=O)c3cc(C)ccc3o2)c1 | inactive
COc1ccc(SCc2noc(C(=O)NCC3CCCO3)c2C(=O)O)cc1 (configuration not stated) | inactive
Cc1cccc(N2CCN(C(=O)COCc3cc(-c4ccc5c(c4)OCO5)on3)CC2)c1C | inactive
O=[N+]([O-])c1ccc(S(=O)(=O)Nc2cccc(-c3ccc(N4CCCC4)nn3)c2)cc1 | inactive
COC(=O)c1ccc(NCc2cc(O)ccc2O)cc1 | 4.61 µM (active)
Cc1cccc(C(=O)Nc2ccc(CC(=O)O)cc2)c1 | inactive
CCOCCCN1C(=O)C2C(C(=O)Nc3ccc(OCC)cc3)C3C=CC2(O3)C1C(=O)NC1CCCCC1 (configuration not stated) | inactive
CCOC(=O)C1CCN(C(=O)/C=C/c2cc(OC)c(OC)c(OC)c2)CC1 | inactive
Cc1ccccc1NC(=O)N1CCCC1C(=O)NCc1ccccc1 (configuration not stated) | inactive
CCOC(=O)CN1CCC(c2ccccc2)CC1 | inactive
O=C(O)c1cccc(N=NN2CCCCCC2)c1 | inactive
COc1ccccc1C(=O)COC(=O)COc1ccc(C#N)cc1 | inactive

Compound | Potency
COCC(=O)Nc1cc(C(=O)OC)cc(C(=O)OC)c1 | inactive
COC1=CC(=O)OC(c2ccc(OC)cc2)C1 (configuration not stated) | inactive
c1ccc2c(Nc3ccncc3)nc(-c3ccc4c(c3)OCO4)nc2c1 | 14.6 µM (active)
COc1ccc(CN2CCCC(N3CCc4ccccc4C3)C2)c(O)c1 (configuration not stated) | inactive
O=C(O)c1n[nH]nc1-c1ccccc1 | inactive
Cc1cccc(-n2c(SCC(=O)Nc3cccc(S(=O)(=O)NC4=NCCCCC4)c3)nc3ccccc3c2=O)c1C | 16.4 µM (active)
Cc1ccc(S(=O)(=O)CCC(=O)OCC(=O)N(C)Cc2ccccc2)cc1 | inactive
COc1ccc(S(=O)(=O)N2CCOCC2)cc1NC(=O)CSc1ncnc2ccccc12 | inactive
OC(CNCc1ccc2c(c1)OCO2)COc1ccccc1 (configuration not stated) | inactive
O=C1CC(c2c(F)cccc2Cl)C(n2cncn2)C(O)=C1C1NCCc2ccccc21 (configuration not stated) | inactive
Cc1cccc(-c2nc(SCC(=O)Nc3cc(C)on3)c3c(=O)n(C)c(=O)n(C)c3n2)c1 | inactive
CC(C)(O)C(=O)NN(C(=O)c1ccccc1)c1cccc(Br)c1 | inactive
CCCCCc1c(-c2cccc(Br)c2)ncn1CCc1ccccc1OC | 18.4 µM (active)
CC(=O)Nc1cc2ccc(OC(C)=O)cc2oc1=O | inactive
CN(C(=O)CSc1nc2ccccc2n1Cc1ccccc1C#N)c1ccccc1 | 18.4 µM (active)
CCCCNC(=O)N(O)C1N(/N=C/c2ccccc2O)C(=S)SC1(C)C (configuration not stated) | inactive
O=C(CSc1nnc(-c2ccncc2)n1C1CCCCC1)Nc1ccccc1 | inactive
Cc1ccc(NC(=O)CSc2nc3ccccc3c3nc(CCn4cncc4C)nn23)cc1F | 20.6 µM (active)
CCOC(=O)N1CCN(C(=O)c2ccc(S(=O)(=O)Nc3cccc(C(F)(F)F)c3)cc2)CC1 | 6.51 µM (active)
COc1ccc(N(C(=O)c2snc(C(N)=O)c2N)C(C(=O)NC2CCCC2)c2ccco2)cc1OC (configuration not stated) | inactive
NC(=O)C1CCN(C(=O)c2cn(-c3ccccc3)nc2-c2cccnc2)CC1 | inactive
CC(C)c1ccc(/C=C/C(=O)NNC(=O)c2cccnc2)cc1 | inactive
COc1ccc(C(=O)Nc2cc(C)ccc2NC(=O)COc2ccccc2)cc1 | inactive
O=C(CCNC(=O)c1ccc([N+](=O)[O-])cc1)NC1CCCCC1 | inactive
CC(C)(C)NC(=O)CN(C(=O)c1ccc(Cl)nc1)c1cccc2ccccc12 | inactive
CC(=O)c1ccc(S(=O)(=O)Nc2ccc(C(=O)NCC(c3ccccc3)N(C)C)cc2)cc1 (configuration not stated) | inactive

Source: PubChem BioAssay AID686978 (National Center for Advancing Translational Sciences (NCATS), 2013)
